Records with an inconclusive call do not appear. Entries that show only a call come without a potency. A number with no mark means an inactive call. Active and inactive are the calls of the source. Calls come from the whole dose curve; as a rule, active = well fitted activation curve with a large enough effect; inconclusive = small, poorly fitted or top-dose-only effect, or another doubt; inactive = no such curve, though single readings can be large or run the other way.
biological target: Rap guanine nucleotide exchange factor 3 (Homo sapiens) (UniProt O95398); experiment: Counterscreen qHTS for agonist of cAMP-regulated guanine nucleotide exchange factor 3 (EPAC1) (AID 1645889); conditions: EPAC1 Rap1B-BODIPY-GDP exchange, fluorescence; series mostly up to 154 µM; note: nearly all actives have a fitted effect of over 40% in size
Description: Assay Provider (PI): Xiaodong Cheng Ph.D. The University of Texas Medical Branch, […], TX MLPCN Grant: NS066510 In multi-cellular eukaryotic organisms, the effects of cAMP are transduced by two ubiquitously-expressed intracellular cAMP receptors, the classic protein kinase A/cAMP-dependent protein kinase (PKA/cAPK) and the more recently discovered exchange protein directly activated by cAMP/cAMP-regulated guanine nucleotide exchange factor (EPAC/cAMP-GEF). Both PKA and EPAC are ubiquitously expressed in all tissues, and an increase in intracellular cAMP levels will lead to the activation of both PKA and EPAC. Therefore, careful dissections of the individual role and relative contribution of EPAC and PKA within the overall cAMP signaling in various model systems are critical for further elucidating the mechanism of cAMP signaling. To date no EPAC-specific antagonists and agonist, as well as isoform-specific agonists have been reported, and developing EPAC-specific pharmacological probes to determine the physiological functions that EPAC play in the overall cAMP-mediated signaling remains a major challenge within the research field. Furthermore, identified regulators of EPAC may lead to new mechanism-based therapeutic strategies specifically targeting the EPAC / cAMP-signaling components as EPAC has been implicated to play important roles in major human pathological conditions such as diabetes, heart disease, and cancer. This qHTS will be used to screen the Molecular Libraries Small Molecule Repository (MLSMR) as a concentration-titration series using the NCGC unique quantitative screening (qHTS) platform to find activators for EPAC1. In addition, this assay will also be used as a counterscreen for the EPAC2 qHTS. This fluorescent based assay is developed and validated for EPAC1 that measures exchange using EPAC effector Rap1 complex with BODIPY-GDP, a GDP analog with a tethered fluorophores. Activators are identified by monitoring the change in fluorescence signal as the exchanged free BODIPY-GDP has a reduced fluorescence compared to Rap1-bound BODIPY-GDP. Increase in signal (activation) is the desired outcome for the EPAC1 agonist while no activity in this assay is desired for the EPAC2 agonist counterscreen. Reference: [1] de Rooij, J., Zwartkruis, F. J., Verheijen, M. H., Cool, R. H., Nijman, S. M., Wittinghofer, A., and Bos, J.L. (1998) Nature 396, 474-477. Kawasaki, H., Springett, G. M., Mochizuki, N., Toki, S., Nakaya, M., Matsuda, M., Housman, D. E., and Graybiel, A. M. (1998) Science 282, 2275-2279.
EPAC1 Counterscreen PROTOCOL TABLE SEQUENCE No. (e.g., 1, 2, 3, etc.); […] (e.g., Cells, Incubation, Reagent, etc.); VALUE and DESCRIPTION. 1. Reagent. 3 uL. [1x] 250 nM Rap1B-BODIPY-GDP, and 50 uM GDP. 2a. Compound. 23 nL. Control 6,572 uM cAMP (working concentration). 2b, 2c. Compound. 23 nL. Control activator and inhibitor; 234 - 30,000 uM cAMP and 16.4 - 10,000 uM. 2d. Compound. 46 nL. MLSMR follow-up library; 0.64 - 10,000 uM. 3. Time. 15 sec, 1000rpm. Centrifuge. 4. Time. 5 min. Incubation at room temperature. 5. Detector. Fluorescence. (Read 1), Ex/Em = 480 nm / 540 nm. 6. Time. 30 min. Incubation at room temperature. 7. Detector. Fluorescence. (Read 2), Ex/Em = 480 nm/ 540 nm. 8. Reagent. 1uL. Dispense either [4x] 10 uM cAMP or buffer. 9. Time. 15 sec, 1000 rpm. Centrifuge. 10. Time. 5 min. Incubation at room temperature. 11. Detector. Fluorescence. (Read 3), Ex/Em = 480 nm / 540 nm. 12. Time. 30 min. Incubation at room temperature. 13. Detector. Fluorescence. (Read 4), Ex/Em = 480 nm / 540 nm. NOTES (numbers refer to Sequence numbers above; values are from representative experiments) 1. Medium-binding black solid-bottom Greiner plates (789176-F). Dispense 3 uL of [1x] 250 nM Rap1B-BODIPY-GDP, and 50 uM GDP into columns 1 to 48. 2a. Control compound cAMP (6,572 uM, column 3, rows 1 to 32) single pin-transferred for a [final] of 50 uM. 2b. […]
Potency is the fitted concentration of half-maximal effect.

SMILES | Potency | activation
COc1ccc(S(=O)(=O)NC(CCSC)C(=O)NC2CCCCC2)cc1 (stereo not given) | inactive | –
O=C1c2cccc3c(O)ccc(c23)C(=O)N1Cc1ccccc1 | 39.8 µM (active) | –
O=S(=O)(Nc1ccccc1-c1ccccc1)c1ccccc1 | inactive | –
O=C(COc1ccccc1Br)Nc1ccccc1C(F)(F)F | inactive | –
COc1ccc(/C=N/N=C2/C(=O)Nc3ccccc32)cc1O | – | 36.3% [at 30.8 µM]
COc1cc(C2CC(=O)Oc3cc(C)c(Cl)c(C)c32)cc(OC)c1OC (stereo not given) | – | 28.3% [at 30.8 µM]
CCc1nnc(NS(=O)(=O)c2ccc(N/C=C\C(=O)c3ccc4ccccc4c3)cc2)s1 | – | 3.82% [at 30.8 µM]
CCC/C=C/c1ccc(CN2C(CC(C)C)C(=O)N(Cc3cn(CCC4OCCO4)nn3)CCS2(=O)=O)cc1 (stereo not given) | inactive | –
CC(C)(C)NC(=O)NC(=O)CN1CCN(S(=O)(=O)c2ccc3c(c2)CCCC3)CC1 | – | 6.75% [at 30.8 µM]
C=Cc1ccc(Cn2nc(-c3ccccc3)ccc2=O)cc1 | – | 15.7% [at 30.8 µM]
CNc1ccc(/C=C(\CCC(=O)O)c2nc3ccccc3s2)cc1[N+](=O)[O-] | – | 19.8% [at 30.8 µM]
COC(=O)c1ccccc1NC(=S)NC(=O)c1ccc(C)cc1 | – | 7.2% [at 30.8 µM]
COc1ccc2nc(N3C(=O)C(O)=C(C(=O)c4ccco4)C3c3ccc(C)o3)sc2c1 (stereo not given) | inactive | –
C=CCn1c(SCC(=O)Nc2cc(Cl)ccc2C(=O)O)nc2sc(C)c(C)c2c1=O | – | 1.53% [at 30.8 µM]
COc1ccc(-c2[nH]c(-c3ccc(F)cc3)nc2SCC(=O)Nc2ccc(OC)c(OC)c2)cc1 | inactive | –
Fc1ccc2c(-c3cccc(C(F)(F)F)c3)c(-c3ccccc3)ncc2c1 | inactive | –
O=C1CC(c2ccccc2)=NN1c1nc(-c2ccccc2)cs1 | inactive | –
COC(=O)c1cc(Br)c(=O)n(CCc2ccc(F)cc2)c1 | inactive | –
Cc1cccc(N2C(=O)c3cccc4c(N)ccc(c34)C2=O)c1 | 70.8 µM (active) | –
Oc1c(C(Nc2nccs2)c2ccc(C(F)(F)F)cc2)ccc2cccnc12 (stereo not given) | – | 3.72% [at 30.8 µM]

SMILES | Potency | activation
Cc1ccc2oc(=O)n(CCCOc3ccccc3Cl)c2c1 | inactive | –
Cn1c(/N=C/c2c(O)ccc3ccccc23)nc2ccccc21 | inactive | –
COc1ccc(OC)c(/C=C/c2ccnc3ccccc23)c1 | – | 14.1% [at 30.8 µM]
O=C(Nc1ccc(Br)cc1C(=O)O)c1ccc2c(c1)C(=O)N(Cc1ccccc1)C2=O | inactive | –
CCCCN(CCCC)C1=Nc2ccccc2N/C1=C(/C#N)C(=O)OCC | inactive | –
CC(C)(C)C(=O)NC(Nc1cccc2cccnc12)C(Cl)(Cl)Cl (stereo not given) | – | 21.1% [at 30.8 µM]
CC1CC2(NC(=O)NC2=O)C(C)CN1C (stereo not given) | inactive | –
CN(CCC#N)C(=O)COC(=O)c1c2c(nc3ccccc13)/C(=C\c1ccco1)CC2 | inactive | –
CC1=CC(C)(C)N2C(=O)C(=Nc3ccc(O)cc3)c3cccc1c32 | inactive | –
Cc1cc(C)nc(SCC(=O)c2ccc(Cl)cc2)n1 | inactive | –
Cc1ccc(NC(=O)CN2C(=O)C(c3ccc(C(C)(C)C)cc3)=NC2(C)C)cc1 | inactive | –
CC1(C)CC2CC(C)(CN2C(=O)c2cc(-c3ccccc3O)on2)C1 (stereo not given) | – | 17.1% [at 30.8 µM]
CSc1ccccc1NC(=O)CN1c2ccccc2CC1C (stereo not given) | – | 44.6% [at 30.8 µM]
CC(=O)Nc1ccc(NC(=S)NC(=O)/C=C/c2ccco2)cc1 | inactive | –
O=C(CSc1n[nH]c(-c2ccccc2)n1)c1ccc(O)c(O)c1 | inactive | –
CCC(C(=O)OC(C)C)c1ccc2ccccc2c1 (stereo not given) | inactive | –
O=C1CC2(CCN(S(=O)(=O)c3ccccc3F)CC2)Oc2ccccc21 | 10 µM (active) | –
CN1/C(=C\C=C(/C#N)C(=O)Nc2ccc(Cl)cc2)C(C)(C)c2ccccc21 | inactive | –
CCc1ccc(C=C2SC(=S)N(CCCC(=O)Nc3ccc(C(=O)O)cc3)C2=O)cc1 | inactive | –
CC(/C=C1\SC(=S)N(c2ccc(C(=O)O)cc2)C1=O)=C\c1ccccc1 | – | 18.6% [at 30.8 µM]
